# This excerpt belongs to a sample that is enriched for hits.
# VCAM1 TNFa pot – enhances TNF alpha induced VCAM1 expression in HUVEC. HUVEC TNFa-stimulated VCAM-1 immunofluorescence, high-content imaging; scaled per plate to unstimulated/TNFa-only wells. activation, % at 2 µM. actives 0.19% (n = 93,000);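 active = activation above the screen mean plus 3 SD, with well images confirming the hit on visual review, cut at about 28% in these data, passing the limit was not always enough; inconclusive = activation above that limit but images do not confirm it; inactive = activation not above that limit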;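 also: signal is the number of cytoplasmic VCAM-1 stained grains per positive cell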
# VCAM1 pot conf – enhancers of VCAM1 induction in HUVEC – imaging, triplicate retest, confirmation; shares compounds with VCAM1 TNFa pot; HUVEC TNFa-stimulated VCAM-1 immunofluorescence imaging; activation, % at 2 µM; 230 tested, under 10 active; AID 1034;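 active = activation above 30% in triplicate retests at 2 µM, then confirmed by visual review of the well images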;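 also: scaled per plate between unstimulated and TNFa-stimulated DMSO control wells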
# * hit, by the source's call; ? = inconclusive.
SMILES,VCAM1 TNFa pot,others
COC(=O)CSCC(=O)Nc1cc2c(cc1C(C)=O)OCO2,4.4,
CCC1CCCCN1C(=O)CSc1nnc(-c2ccc3c(c2)OCCO3)o1 (stereo not drawn),-7.9,
CC(=O)Oc1ccc2cc(-c3nc4ccccc4n3C)c(=O)oc2c1,48.3*,VCAM1 pot conf=-14.6
C=CCn1c(N)c(C(=O)NC2CCCCC2)sc1=S,-8.3,
CC(=O)c1ccc(NS(=O)(=O)c2ccc(CC(C)C)cc2)cc1,8.2,
COc1ccc(NC(=O)CC2C(=O)N(c3ccc(OC)cc3)C(=O)N2CCN2CCN(C)CC2)cc1 (stereo not drawn),0.9,
CCOC(=O)Cc1csc(/C(=N/O)C(N)=O)n1,11.9,
Cc1oc(C(=O)O)cc1CSCc1cc(C(=O)O)c(C)o1,3.8,
N#Cc1c(-n2cccc2)cccc1-n1cccc1,5.9,
Cc1cccc(NS(=O)(=O)c2ccc(C)c(C(=O)OCC(=O)Nc3cc(C)on3)c2)c1,-5.6,
CCCCCn1c(SCC(=O)c2ccccc2)nc2cc(C(=O)NCc3ccco3)ccc2c1=O,-4.9,
O=C(c1ccccc1-c1nc(-c2ccc(Cl)cc2)no1)N1CCCC1,5.3,
COc1cccc(NC(=O)c2ccn(C)n2)c1,-7.0,
COC(=O)c1cc(OC)c(OCc2cc(C(=O)OC)oc2C)c(OC)c1,53.0*,VCAM1 pot conf=-10.5
Cc1nc(S(=O)(=O)c2cccc(Cl)c2)nc2c1CCC2,-8.4,
CCOc1ccccc1N1CCN(C(=O)c2cccc(-c3ccc(O)cc3)c2)CC1,-44.4,
O=C(Nc1cnn(Cc2ccc(Cl)c(Cl)c2)c1)C12CC3CC(CC(C3)C1)C2,-18.5,
CCCCCCCC1CC(CSc2ncn[nH]2)OC1=O (stereo not drawn),88.9*,VCAM1 pot conf=-14.4
CC(C)(C)Nc1nc(NCc2cccnc2)nc(N2CCOCC2)n1,-14.0,
FC(F)(F)c1cc(-c2ccc3c(c2)OCO3)nc(NCc2ccco2)n1,-77.6,
Cc1c(C(=O)N2CCC(C(N)=O)CC2)sc(N)c1C#N,-4.9,
COc1cccc(CN2CCN(c3ncccn3)CC2)c1,-8.9,
COc1ccc(C(=O)N2CCN(S(=O)(=O)c3ccccc3)CC2)c(OC)c1,-7.9,
CC1CCCCN1C(=O)Cn1cc(C(=O)c2ccco2)c2ccccc21 (stereo not drawn),-16.3,
CCOC(=O)CNC(=O)CSc1nnc(Cn2cnc3ccccc32)n1C,5.6,
SMILES,VCAM1 TNFa pot,others
Cc1cc(SCC(N)=O)nc(SCC(=O)c2ccccc2)n1,-1.8,
O=C(Nc1ccc(Cl)cn1)C1CCCN1S(=O)(=O)c1cccc2ccccc12 (stereo not drawn),31.2*,VCAM1 pot conf=-11.9
O=C(OCCCN=C1NS(=O)(=O)c2ccccc21)C1CC(=O)N(c2ccc(Cl)cc2)C1 (stereo not drawn),5.4,
CCN(CC)C(=O)N1CCC(NC(=O)c2ccc(C(C)(C)C)cc2)CC1,1.7,
CCCc1nn(-c2ccccc2)c2c1C(c1cccs1)C(C#N)=C(N)O2 (stereo not drawn),8.4,
O=C(NC1CCCCC1)C1CCCN1S(=O)(=O)c1cccc2nsnc12 (stereo not drawn),-1.2,
COCCCn1c(-c2ccccc2)nc2ccccc2c1=O,30.8*,VCAM1 pot conf=-2.4
CCOc1ccc(S(=O)(=O)NCCC(=O)NCc2ccco2)cc1,1.2,
CC(C)[C@H](NC(=O)OC(C)(C)C)c1nnc(SCc2cccc(F)c2)o1,1.5,
COc1ccc(C)cc1NC(=O)CN(Cc1nnc(-c2ccc(Cl)cc2)o1)C1CCCC1,-1.2,
CC(C)(C)C1CCC2(CC1)C(Nc1cccc(C(F)(F)F)c1)=NC(=S)N2CC#N (stereo not drawn),?,VCAM1 pot conf=-10.0
CCOC(=O)c1cnc2c(-c3ccccc3)cnn2c1N,?,VCAM1 pot conf=-4.4
COC(=O)c1nnn(CC(=O)Nc2cccc(Cl)c2)c1C(=O)OC,0.2,
Cc1nn(Cc2ccc(C(=O)N3c4ccc(F)cc4CCC3C)o2)c(C)c1Br (stereo not drawn),-1.4,
COc1cccc(S(=O)(=O)N2CCN(c3ccccc3F)CC2)c1,-13.6,
O=C(COc1ccc2ccccc2c1Br)Nn1cnnc1,-22.1,
CC(C)N(CCc1ccncc1)C(=O)Nc1ccc(Cl)c(Cl)c1,38.5*,VCAM1 pot conf=-2.8
NC(=O)C1CCN(C(=O)CSc2nc3ccccc3o2)CC1,2.8,
Cc1ccccc1CSc1nncn1N,-13.4,
c1ccc(-n2ncc3c(NCc4ccco4)ncnc32)cc1,-5.5,
CCOC(=O)Cn1nc(/C=C/c2ccc(C(C)C)cc2)ccc1=O,5.1,
CCCn1nnc(NC(=O)COc2ccc(C3CCCCC3)cc2)n1,67.8*,VCAM1 pot conf=-14.2
CCN(CC)S(=O)(=O)c1cc([N+](=O)[O-])ccc1NNC(=O)Nc1ccc(Cl)c(Cl)c1,-23.1,
Cc1ncoc1C(=O)Nc1nccs1,4.4,
Cc1cc(C)n(-c2ccc(C(=O)Oc3ccc4c(c3)OCO4)cc2)n1,22.9,
SMILES,VCAM1 TNFa pot,others
Cc1cc(C)n(C(=O)COc2ccc(Cl)cc2Cl)n1,43.3*,VCAM1 pot conf=-12.0
Cn1nc(C(F)(F)F)c(C(=O)Nc2ccc(F)cc2F)c1Sc1ccc(C(F)(F)F)cc1,5.6,
CC(C(=O)Nc1ccccc1Sc1ccccc1)N(c1ccccc1)S(C)(=O)=O (stereo not drawn),-0.6,
O=C(CN1C(=O)c2ccccc2C1=O)Nc1ccc(-c2nc3ccccc3o2)cc1,28.6,
Cn1c(CCNC(=O)c2ccco2)nc2cc(NC(=O)NC3CCCCC3)ccc21,3.7,
CCOC(=O)c1ccc(NC(=O)Nc2ccc(S(N)(=O)=O)cc2)cc1,2.1,
CSc1nc(C)cc(SCC(=O)Nc2ccccc2)n1,55.5*,VCAM1 pot conf=0.6
CON1C(=O)CN(C(C)=O)C1c1ccc(Cl)cc1Cl (stereo not drawn),-4.4,
CCN(c1ccccc1)S(=O)(=O)c1ccc(F)cc1C,12.5,
CC1(C)Cc2c(cnn2-c2ccccc2)C(=O)/C1=N\NC(=O)c1ccccc1,33.5*,VCAM1 pot conf=-18.0
CC(=O)OC1COC(N2CCc3cc([N+](=O)[O-])ccc32)C(OC(C)=O)C1OC(C)=O (stereo not drawn),9.6,
CCn1ncc(/C=C/C(=O)Nc2c(C)nn(Cc3ccc(Cl)cc3Cl)c2C)c1C,4.6,
O=C(CN1C(=O)NC2(CCCCCCC2)C1=O)N1CCOCC1,-8.4,
COc1ccc(NS(=O)(=O)c2cc(C)ccc2NC(=O)c2cc(C)oc2C)cc1,-44.4,
CC1=C(C(=O)OCc2ccccc2)C(c2ccoc2)C(C#N)=C(N)O1 (stereo not drawn),-3.9,
O=S(=O)(c1ccc2c(c1)nc(COc1ccc(Cl)cc1)n2CC1CCCO1)N1CCOCC1 (stereo not drawn),-4.9,
CCN(CC)c1ccc(C2CC(=O)Nc3cc(OC)c(OC)cc32)cc1 (stereo not drawn),-24.0,
CC1CCN(C(=O)Cn2c(=O)n(CCc3ccccc3)c(=O)c3ccccc32)CC1,?,VCAM1 pot conf=-27.1
Cc1ccc(C)c(NC(=O)CN2C(=O)CNC2=O)c1,4.4,
O=C(CSc1nnc(-c2ccccc2O)o1)N1CCc2ccccc2C1,32.1*,VCAM1 pot conf=-10.1
Cc1c(C(=O)O)sc2nc3n(c(=O)c12)CCC(C)CC3 (stereo not drawn),0.0,
Cc1nnsc1C(=O)Nc1cccc(Cl)c1Cl,0.7,
O=C(NCc1cccs1)C1CCCN1S(=O)(=O)c1ccccc1F (stereo not drawn),-3.4,
Cc1ccc(S(=O)(=O)Cc2ccc(C(=O)O)o2)cc1,0.0,
CC(C)c1ccc(NC(=O)C(c2ccccc2)N2CCC3(CC2)OCCO3)cc1 (stereo not drawn),-2.1,
CCNC(=O)/N=C1/NC(=O)C(C(C)C)O1 (stereo not drawn),-8.7,
CCC(=O)NC(c1ccc([N+](=O)[O-])cc1)c1c(O)ccc2ccccc12 (stereo not drawn),-5.1,
CCCCN1C2=NCCCN2c2cc(C)c(C)cc21,-4.1,
Cc1ccc(S(=O)(=O)NC(C)(C)CSc2nnc(N)s2)cc1,3.2,
CCOC(=O)c1ccc(NC(=O)Cn2nnc(-c3ccccc3)n2)cc1,-88.2,

# Screening results from PubChem.
